According to a collection of fitness landscapes (doi:10.1126/science.1257360):
Over roughly 140,000 sequences, “enrichment ratio after two sorts for PhoP signalling” has its median near 0; the highest 2% begin near 11. The full list was thinned out, with the highest values kept by preference.

B1: PhoQ; a variant is named by its letters at X, in order, P23837 (parent)
chain: MKKLLRLFFPLSLRVRFLLATAAVVLVLSLAYGMVALIGYSVSFDKTTFRLLRGESNLFYTLAKWENNKLHVELPENIDKQSPTMTLIYDENGQLLWAQRDVPWLMKMIQPDWLKSNGFHEIEADVNDTSLLLSGDHSIQQQLQEVREDDDDAEMTHSVAVNVYPATSRMPKLTIVVVDTIPVELKSSYMVWSWFIYVLSANLLLVIPLLWVAAWWSLRPIEALAKEVRELEEHNRELLNPATTRELTSLVRNLNRLLKSERERYDKYRTTLTDLTHSLKTPLXXLQXXLRSLRSEKMSVSDAEPVMLEQISRISQQIGYYLHRASMRGGTLLSRELHPVAPLLDNLTSALNKVYQRKGVNISLDISPEISFVGEQNDFVEVMGNVLDNACKYCLEFVEISARQTDEHLYIVVEDDGPGIPLSKREVIFDRGQRVDTLRPGQGVGLAVAREITEQYEGKIVAGESMLGGARMEVIFGRQHSAPKDE

Variants of: B1
Test: enrichment ratio after two sorts for PhoP signalling (ratio (wild type AVST 3.29)); higher = more functional
Settings: with PhoP (E. coli)
EVSQ was tested, and the enrichment ratio was no more than 0.25. SCCW showed an enrichment ratio of 5.25. For TARR, the enrichment ratio was 0.314. Variant PTWW has an enrichment ratio of no more than 0.25. TDAI gave an enrichment ratio of 13.6. Work on KDAI yielded an enrichment ratio of no more than 0.25. ADAI showed an enrichment ratio of 4.82. FQTM showed an enrichment ratio of no more than 0.25. Work on TQTC yielded an enrichment ratio of 18.9. TQFC showed an enrichment ratio of 8.5. For TQTA, the enrichment ratio was 5.01. GQTM was tested, and the enrichment ratio was no more than 0.25. In the case of NQSC, the enrichment ratio is reported as no more than 0.25. TQTM showed an enrichment ratio of 22.5. Variant TQTK has an enrichment ratio of no more than 0.25. Work on TQSC yielded an enrichment ratio of 15.3. FPER gave an enrichment ratio of no more than 0.25. LWDG was tested, and the enrichment ratio was no more than 0.25. In the case of AIGV, the enrichment ratio is reported as no more than 0.25. AMGV was tested, and the enrichment ratio was no more than 0.25. AHGV gave an enrichment ratio of no more than 0.25. AGGV gave an enrichment ratio of 11.4. For AEGV, the enrichment ratio was 17.5. AEHV showed an enrichment ratio of no more than 0.25. In the case of VYHA, the enrichment ratio is reported as no more than 0.25. With ALVG the enrichment ratio was 1.71. HEES gave an enrichment ratio of no more than 0.25. LAFL gave an enrichment ratio of 2.72. AFDH showed an enrichment ratio of no more than 0.25. ALNL showed an enrichment ratio of 1.07. With ACWM the enrichment ratio was no more than 0.25. In the case of ACIM, the enrichment ratio is reported as 30.7. For ACTI, the enrichment ratio was 5.16. With ALQN the enrichment ratio was no more than 0.25. ACTM showed an enrichment ratio of 11.9. ACGM was tested, and the enrichment ratio was no more than 0.25. Work on ACTC yielded an enrichment ratio of 4.29. In the case of ALVN, the enrichment ratio is reported as 13.7. ACNL showed an enrichment ratio of no more than 0.25. Variant ACVN has an enrichment ratio of 31.5. For ACPN, the enrichment ratio was no more than 0.25. NDFR gave an enrichment ratio of 2.54. In the case of FPHA, the enrichment ratio is reported as no more than 0.25. HDNY was tested, and the enrichment ratio was no more than 0.25. QCKR gave an enrichment ratio of no more than 0.25. Work on LDKY yielded an enrichment ratio of no more than 0.25. Variant YWPF has an enrichment ratio of no more than 0.25. In the case of DPVE, the enrichment ratio is reported as no more than 0.25. NGRY showed an enrichment ratio of no more than 0.25. ACAV showed an enrichment ratio of 3.32. Work on ACRM yielded an enrichment ratio of no more than 0.25. ACAE gave an enrichment ratio of 15.5. For KCAE, the enrichment ratio was no more than 0.25. Variant ACAK has an enrichment ratio of 0.412. YTVN showed an enrichment ratio of no more than 0.25. ACAM was tested, and the enrichment ratio was 30.7. With ACAT the enrichment ratio was 0.287. With ATPN the enrichment ratio was no more than 0.25. ACQN showed an enrichment ratio of no more than 0.25. In the case of ATVN, the enrichment ratio is reported as 19.4. In the case of ACAN, the enrichment ratio is reported as 15.5. In the case of CLIL, the enrichment ratio is reported as no more than 0.25. Work on RMFK yielded an enrichment ratio of no more than 0.25. PFPY gave an enrichment ratio of no more than 0.25. With RDQR the enrichment ratio was no more than 0.25. For IEIS, the enrichment ratio was no more than 0.25. In the case of IVGI, the enrichment ratio is reported as no more than 0.25. Work on EILP yielded an enrichment ratio of no more than 0.25. Work on ACVM yielded an enrichment ratio of 12.1. For ACNM, the enrichment ratio was no more than 0.25. ACPM showed an enrichment ratio of 0.39. Work on PFDF yielded an enrichment ratio of no more than 0.25. TKVA gave an enrichment ratio of 18.4. In the case of TKVK, the enrichment ratio is reported as no more than 0.25. Variant AKVQ has an enrichment ratio of 2.82. Variant TKVQ has an enrichment ratio of 11.7. For HKVI, the enrichment ratio was no more than 0.25. MKVH was tested, and the enrichment ratio was no more than 0.25. For AKVI, the enrichment ratio was 5.34. For TKVI, the enrichment ratio was 30.1. HKVH showed an enrichment ratio of no more than 0.25. Work on TKVH yielded an enrichment ratio of 12.3. KKVQ gave an enrichment ratio of no more than 0.25. Variant TKVG has an enrichment ratio of 1.43. With RIDW the enrichment ratio was no more than 0.25. In the case of SRWP, the enrichment ratio is reported as no more than 0.25. With PCHL the enrichment ratio was no more than 0.25. IMSS showed an enrichment ratio of no more than 0.25. RNRM showed an enrichment ratio of no more than 0.25. In the case of QWVH, the enrichment ratio is reported as no more than 0.25. In the case of AEDM, the enrichment ratio is reported as no more than 0.25. Variant YQHC has an enrichment ratio of no more than 0.25. Work on TKVV yielded an enrichment ratio of 16.7. With MKVM the enrichment ratio was no more than 0.25. In the case of TKVM, the enrichment ratio is reported as 36.7. Work on MEMA yielded an enrichment ratio of no more than 0.25. HKVV gave an enrichment ratio of no more than 0.25. TKMA was tested, and the enrichment ratio was 20.5. AKVM showed an enrichment ratio of no more than 0.25. In the case of AKVV, the enrichment ratio is reported as 11. With HKMA the enrichment ratio was no more than 0.25. For TEIA, the enrichment ratio was 5.22. RVAC showed an enrichment ratio of no more than 0.25. With LPRF the enrichment ratio was no more than 0.25. In the case of VFWD, the enrichment ratio is reported as no more than 0.25. In the case of DAPE, the enrichment ratio is reported as no more than 0.25. QDDV gave an enrichment ratio of no more than 0.25. VEGH gave an enrichment ratio of no more than 0.25. Variant TCGP has an enrichment ratio of 1.63. NHSH showed an enrichment ratio of no more than 0.25. TCGH showed an enrichment ratio of 23.5. SHSH showed an enrichment ratio of 0.368. In the case of KSGH, the enrichment ratio is reported as no more than 0.25. Work on THSH yielded an enrichment ratio of 12.3. TLGH was tested, and the enrichment ratio was 12.5. Variant HFGH has an enrichment ratio of no more than 0.25. KLGH showed an enrichment ratio of no more than 0.25. THGH showed an enrichment ratio of 13.1. In the case of TLGP, the enrichment ratio is reported as no more than 0.25. With NPCL the enrichment ratio was no more than 0.25. Work on WFFE yielded an enrichment ratio of no more than 0.25. Variant IMHM has an enrichment ratio of no more than 0.25. For NGPM, the enrichment ratio was no more than 0.25. PILN was tested, and the enrichment ratio was no more than 0.25. REPM was tested, and the enrichment ratio was no more than 0.25. With FADW the enrichment ratio was no more than 0.25. TMTH showed an enrichment ratio of 9.92. In the case of TMGH, the enrichment ratio is reported as 15.3. With TMGP the enrichment ratio was no more than 0.25. With STKH the enrichment ratio was no more than 0.25. Work on MEYL yielded an enrichment ratio of 3.47. MNNL showed an enrichment ratio of 0.29. KLYL was tested, and the enrichment ratio was no more than 0.25. For MCGV, the enrichment ratio was 13.4. TTGD gave an enrichment ratio of 0.456. For YTGM, the enrichment ratio was no more than 0.25. MLYL was tested, and the enrichment ratio was 10.2. Work on TTGM yielded an enrichment ratio of 28.6. Work on MNYL yielded an enrichment ratio of 12. With MMGV the enrichment ratio was no more than 0.25. MEGV showed an enrichment ratio of no more than 0.25. For MCYL, the enrichment ratio was 13. With DQFA the enrichment ratio was no more than 0.25. KQAS showed an enrichment ratio of no more than 0.25. PFKG gave an enrichment ratio of no more than 0.25. For NGPW, the enrichment ratio was no more than 0.25. Work on AAVK yielded an enrichment ratio of no more than 0.25. Variant MCRM has an enrichment ratio of no more than 0.25. In the case of MCAY, the enrichment ratio is reported as 4.41. NAHM gave an enrichment ratio of no more than 0.25. For MCYI, the enrichment ratio was 27.7. MCVA was tested, and the enrichment ratio was no more than 0.25. MCDS gave an enrichment ratio of no more than 0.25. MCWM showed an enrichment ratio of 16.4. MCWI showed an enrichment ratio of 18.3. With MCCK the enrichment ratio was no more than 0.25. KAHM showed an enrichment ratio of no more than 0.25. TAHM showed an enrichment ratio of 14.1. MCYK was tested, and the enrichment ratio was no more than 0.25. Work on LMRM yielded an enrichment ratio of no more than 0.25. Variant TVRL has an enrichment ratio of 0.897. LALM showed an enrichment ratio of 8.02. FHFV showed an enrichment ratio of no more than 0.25. With EESR the enrichment ratio was no more than 0.25. For ICWM, the enrichment ratio was no more than 0.25. With MCAM the enrichment ratio was 12.2. MAHM was tested, and the enrichment ratio was 14.7. FVHM gave an enrichment ratio of no more than 0.25. With ICGM the enrichment ratio was no more than 0.25. In the case of TGGM, the enrichment ratio is reported as no more than 0.25. With FDHM the enrichment ratio was no more than 0.25. THGM was tested, and the enrichment ratio was 12.3. For ICAM, the enrichment ratio was 17.4. Work on KCGM yielded an enrichment ratio of no more than 0.25. MKAM was tested, and the enrichment ratio was no more than 0.25. Variant KCAM has an enrichment ratio of no more than 0.25. Work on GDQT yielded an enrichment ratio of no more than 0.25. Variant TWQT has an enrichment ratio of no more than 0.25. Variant IVCI has an enrichment ratio of no more than 0.25. In the case of MCDM, the enrichment ratio is reported as no more than 0.25. In the case of MLWM, the enrichment ratio is reported as no more than 0.25. With MAAK the enrichment ratio was no more than 0.25. MCAK gave an enrichment ratio of 21.4. MNFL gave an enrichment ratio of 14.1. With MCGM the enrichment ratio was 12.2. Work on TNFL yielded an enrichment ratio of no more than 0.25. Variant MKFL has an enrichment ratio of 0.755. MLAM gave an enrichment ratio of 15.5. Work on MCVM yielded an enrichment ratio of no more than 0.25. In the case of MKAK, the enrichment ratio is reported as no more than 0.25. For MLNM, the enrichment ratio was no more than 0.25. For KFHC, the enrichment ratio was no more than 0.25. RINI was tested, and the enrichment ratio was no more than 0.25. Work on PWSK yielded an enrichment ratio of no more than 0.25. EKTT gave an enrichment ratio of no more than 0.25.
